The values below come from PubChem BioAssay (Tox21).

Structures are written as SMILES. Values joined by “and” are separate entries in the source; they are usually repeats but may differ in a detail not shown here. Equal entries are not always repeated. Inconclusive results are not listed. Where a call stands in place of a potency, no number is given. Active and inactive are the calls of the source. The call rests on the fitted dose curve.
Potency means the concentration at half of the fitted maximal effect.

The test in a line: qHTS assay for small molecule disruptors of the mitochondrial membrane potential - cell viability (AID 720634). Further: nearly all actives have a fitted effect of over 20% in size. The note with it: HepG2 viability, ATP luminescence (CellTiter-Glo), 1 h; series mostly up to 83.2 µM. From the text:
U.S. Tox21 Program National Center for Advancing Translational Sciences [NCATS] NIH Chemical Genomics Center [NCGC] U.S. Environmental Protection Agency [EPA] National Institutes of Environmental Health Sciences [NIEHS] National Toxicology Program [NTP] U.S. Food and Drug Administration [FDA] Tox21 Assay Overview: Mitochondrial membrane potential (MMP), one of the parameters for mitochondrial function, is generated by mitochondrial electron transport chain that creates an electrochemical gradient by a series of redox reactions. This gradient drives the synthesis of ATP, a crucial molecule for various cellular processes. Measuring MMP in living cells is commonly used to assess the effect of chemicals on mitochondrial function; decreases in MMP can be detected using lipophilic cationic fluorescent dyes. […] The dye accumulates in the mitochondria of healthy cells as aggregates, with red fluorescence. The mitochondrial potential decreases and the dye could not accumulate in the mitochondria and remains in the cytoplasm in monomers, with green fluorescence. In addition to the mitochondrial potential assay, these cells were also used to test the cytotoxicity by determining the cell viability in the culture based on the quantitation of ATP present. The cytotoxicity was measured in the same assay well of MMP assay.
Tox21 Assay Protocol Summary: 2,000 HepG2 cells in 5 uL/well were dispensed into black, clear-bottom 1536-well plates using a Multidrop Combi (Thermo Scientific) dispenser. The assay plates were incubated for an overnight at 37 C to allow cells to attach to the wells, followed by the transfer of 23 nL compound or DMSO vehicle by a pin tool (Kalypsys). The plates were incubated for 1 hr at 37 C and 5% CO2, followed by the addition of 5 uL of 2X m-MPI dye into each well using Flying Reagent Dispenser (Aurora Discovery) and then CellTiter-Glo reagent was added at 4 uL/well and incubated 30 min at room temperature. Then luminescence intensity was quantified on a ViewLux CCD-based plate reader.
(Quantitative high-throughput screening tests each substance at several concentrations.)
For `CCCN(CCC)c1c([N+](=O)[O-])cc(C(C)C)cc1[N+](=O)[O-]`, the Potency entry is “inactive”.
For `SCc1ccccc1` the value was “inactive”; for `O=C1NC(=O)C(=O)C(=O)N1`, “inactive”.
In the case of `CN(C)C(=O)Nc1cccc(OC(=O)NC(C)(C)C)c1` it was “inactive”; in that of `C=CC(=O)NC(C)(C)CC(C)=O`, “inactive”.
For `CC(O)CN1CCN(CC(=O)[O-])CCN(CC(=O)[O-])CCN(CC(=O)[O-])CC1.[Gd+3]` (stereo not given) the value was “inactive”; for `COc1ccc(C(=O)c2c(C)n(CCN3CCOCC3)c3ccccc23)cc1`, “inactive”.
Regarding `COc1ccc2c(c1OC)C(=O)O[C@H]2[C@@H]1c2cc3c(cc2CCN1C)OCO3`, the Potency entry was “inactive”.
In the case of `CCSCc1ccccc1OC(=O)NC` it was “inactive”; in that of `O=C1CC[C@@]2(O)[C@H]3Cc4ccc(O)c5c4[C@@]2(CCN3CC2CC2)[C@H]1O5`, “inactive”; in that of `CC(C)(C)CC(C)(C)c1ccc(O)cc1`, 23.7 µM (active) and 17.2 µM (active).
In the case of `CCCCCCCCCCCCN(C)C` it was “inactive”.
For `C=CCc1ccccc1O` the value was “inactive”.
On to `CCCCC(CC)COC(=O)c1c(Br)c(Br)c(Br)c(Br)c1C(=O)OCC(CC)CCCC` (stereo not given), for which the Potency result is “inactive”.
In the case of `C[N+](C)(C)CC1CO1` (stereo not given) it was “inactive”.
In the case of `CCCN(CCC)C(=O)Cc1c(-c2ccc(Cl)cc2)nc2ccc(Cl)cn12` it was “inactive”; in that of `COP(=O)(OC)OC(Br)C(Cl)(Cl)Br` (stereo not given), “inactive”.
For `C=CCSSCC=C`, the Potency result is “inactive”.
For `CCCCC(CC)CO[N+](=O)[O-]` (stereo not given) the value was “inactive”.
In the case of `C[C@]12C=CC3=C4CCC(=O)C=C4CC[C@H]3[C@@H]1CC[C@@H]2O` it was “inactive”; in that of `Cc1nc(N(C)C)nc(OC(=O)N(C)C)c1C`, “inactive”; in that of `CCCCOC(=O)CCC(=O)OCCCC`, “inactive”.
For `CC(C)c1ccc(NC(=O)N(C)C)cc1` the value was “inactive”; for `CCOC(=O)C1OC1(C)c1ccccc1` (stereo not given), “inactive”; for `CN[C@@H](C)[C@H](O)c1ccccc1`, “inactive”.
`O=C(O)COc1cc(Cl)c(Cl)cc1Cl`: the Potency entry was “inactive”.
For `OC[P+](CO)(CO)CO` the value was “inactive”.
For `CC(C)(C#N)C(C)(C)C#N`, the Potency entry is “inactive”.
On to `C=C(Cl)Cl`, for which the Potency result is “inactive”.
Take `CCOP(=S)(OCC)SCSc1cc(Cl)ccc1Cl`: the Potency result was “inactive”.
Consider `CCC1(CCC(C)C)C(=O)NC(=O)NC1=O`, for which the Potency result is “inactive”.
Regarding `CCc1ccccc1N`, the Potency entry was “inactive”.
On to `Cc1cnc(C2=NC(C)(C(C)C)C(=O)N2)c(C(=O)O)c1` (stereo not given), for which the Potency result was “inactive”.
For `Nc1cc(Cl)cc(C(=O)O)c1Cl` the value was “inactive”; for `Cc1ccccc1`, “inactive”; for `CCC[N+](CCC)(CCC)CCC`, “inactive”.
In the case of `CCC1(C2=NCCN2)Cc2ccccc2O1` (stereo not given) it was “inactive”; in that of `CCCCCCCCCCCCCCCl`, “inactive”; in that of `O=C(NC(=O)c1cc(F)c(F)cc1Cl)Nc1cc(F)ccc1N1CCC(C(=O)O)CC1`, “inactive”.
For `COC(=O)Cc1ccccc1` the value was “inactive”.
